Assay [1] is described as follows: Quantitative High-Throughput drug screen in 47 multiple myeloma cell lines against the NCATS MIPE library collection: MM1R_ATCC cell viability assay (AID 1918981). Note: nearly all actives have a fitted effect of over 35% in size. The method in brief:
(§1)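 Readout: median RLU from CellTiter-Glo after 5 min at room temperature. Preceding step was 48 h drug treatment of 500 cells/well at 37 °C, 5% CO2, with DMSO-only and media-only control wells.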

A short description of assay [2]: Quantitative High-Throughput drug screen in 47 multiple myeloma cell lines against the NCATS MIPE library collection: LP1_DSMZ cell viability assay (AID 1918982). Note: nearly all actives have a fitted effect of over 35% in size. The method in brief:
as §1

A short description of assay [3]: Quantitative High-Throughput drug screen in 47 multiple myeloma cell lines against the NCATS MIPE library collection: KMS34_JCRB cell viability assay (AID 1918985). Note: nearly all actives have a fitted effect of over 40% in size. The essentials: as §1
The nature of assay [4]: Quantitative High-Throughput drug screen in 47 multiple myeloma cell lines against the NCATS MIPE library collection: OPM1_PLB cell viability assay (AID 1918989). Note: nearly all actives have a fitted effect of over 40% in size. The essentials: as §1
A short description of assay [5]: Quantitative High-Throughput drug screen in 47 multiple myeloma cell lines against the NCATS MIPE library collection: SKMM1_PLB cell viability assay (AID 1919863). For viability: series mostly up to about 46 µM. Note: nearly all actives have a fitted effect of over 35% in size. Conditions: SKMM1 myeloma viability, CellTiter-Glo ATP, 48 h; viability: active compounds read low. The method in brief:
as §1

Assay [6] can be described thus: Quantitative High-Throughput drug screen in 47 multiple myeloma cell lines against the NCATS MIPE library collection: U266_ATCC cell viability assay (AID 1919864). Note: nearly all actives have a fitted effect of over 35% in size. The essentials:
as §1

Assay [7] is described as follows: Quantitative High-Throughput drug screen in 47 multiple myeloma cell lines against the NCATS MIPE library collection: KMS28PE_JCRB cell viability assay (AID 1918983). Note: nearly all actives have a fitted effect of over 35% in size. The method in brief: as §1
Assay [8] in a line: Quantitative High-Throughput drug screen in 47 multiple myeloma cell lines against the NCATS MIPE library collection: OCIMY7_PLB cell viability assay (AID 1918987). Note: nearly all actives have a fitted effect of over 65% in size. The method in brief:
as §1

Assay [9] can be described thus: Quantitative High-Throughput drug screen in 47 multiple myeloma cell lines against the NCATS MIPE library collection: L363_DSMZ cell viability assay (AID 1918984). Note: nearly all actives have a fitted effect of over 40% in size. The essentials:
as §1

A short description of assay [10]: Quantitative High-Throughput drug screen in 47 multiple myeloma cell lines against the NCATS MIPE library collection: OCIMY5_PLB cell viability assay (AID 1918988). Note: nearly all actives have a fitted effect of over 65% in size. The essentials: as §1

Results filed as inconclusive are left out. A number with no mark means an inactive call. Active and inactive are the calls of the source. Calls come from the whole dose curve; as a rule, active = well fitted cell-killing curve with a large enough effect; inconclusive = small, poorly fitted or top-dose-only effect, or effect the other way; inactive = no such curve, though single readings can be large or run the other way.

In general, viability refers to a read-out of living cells in per cent, often relative to untreated cells.
Potency is the fitted concentration of half-maximal effect.

As for `O=C(O)CCCc1c[nH]c2ccccc12`, the Potency entry in assay [1], in assay [2], in assay [3], in assay [4] and in assay [6] was “inactive” throughout. In assay [5], the viability is 113%.
Consider `Cc1ccc(CN2CCNCC2)cc1NC(=O)CNc1ccc(F)c(F)c1`, for which the Potency is 26.4 µM (active) in assay [1] and 20.9 µM (active) in assay [7].
On to `CC(=O)SC[C@@H](C)C(=O)N1CCC[C@H]1C(=O)N[C@@H](Cc1ccccc1)C(=O)O`, for which the Potency result in assay [1], in assay [2], in [8] and in [4] was “inactive” throughout. For the same compound, the viability in assay [5] is 151%.
With `CC1COC2(CCN(c3nc(=O)c4cc(C(F)(F)F)cc([N+](=O)[O-])c4s3)CC2)O1` (stereo not given), the Potency result in [1], in assay [2], in assay [3], in assay [4] and in [6] was “inactive” each time. For the same compound, the viability in assay [5] was 134%.
On to `Cc1cnc(Nc2ccc(F)cc2Cl)nc1-c1c[nH]c(C(=O)N[C@H](CO)c2cccc(Cl)c2)c1`, for which the Potency in assay [1] was 16.6 µM (active); in assay [2], 18.7 µM (active); in [9], 1.32 µM (active); in [3], 23.5 µM (active); in [8], 4.69 µM (active); in assay [10] it was 18.7 µM (active). Further, the Potency in [5] and in [6] was 20.9 µM (active) in each case.
Take `C[C@H]1C[C@@H]2[C@@H]([C@@H](O)C[C@@]3(C)[C@H]2CC[C@]3(O)C(=O)CO)[C@@]2(C)C=CC(=O)C=C12`: the Potency entry in assay [1], in assay [7], in [3], in [4] and in [6] was “inactive” in each case. Besides, the Potency in [2] is 0.0833 µM (active). Also, the viability in [5] is 112%.
Consider `CN(C)c1nc(Cc2ccc(NC(=O)c3ccc4ccccc4c3)cc2)nc(Cl)c1CC(=O)O`, for which the Potency entry in assay [1], in assay [2], in assay [7], in [4] and in assay [6] was “inactive” in each case. Further, the Potency in assay [10] was 1.66 µM (active).
For `CC[C@H](CO)Nc1nc(NCc2ccccc2)c2ncn(C(C)C)c2n1`, the Potency in assay [1] was 26.4 µM (active); in assay [2], 26.4 µM (active); in assay [3], 26.4 µM (active); in assay [8], 16.6 µM (active); in [10] it was 18.7 µM (active); in assay [4] it was 23.5 µM (active). The Potency in [6] is 23.5 µM (active).
For `Nc1ncnc2c1c(-c1cnc3[nH]ccc3c1)nn2C1CCCC1`, the Potency in [1] was 2.09 µM (active); in assay [7], 1.87 µM (active); in assay [9], 0.0935 µM (active); in assay [3] it was 1.87 µM (active); in [8], 1.18 µM (active); in [10], 3.32 µM (active). Further, the Potency in assay [4] was 0.59 µM (active); in [5], 4.69 µM (active); in assay [6] it was 14.8 µM (active).
In the case of `CNC(=O)c1nn(C)c2c1C(C)(C)Cc1cnc(Nc3ccc(N4CCN(C)CC4)cc3)nc1-2`, the Potency was 3.32 µM (active) in assay [1]; 5.9 µM (active) in assay [2]; 0.662 µM (active) in [9]; 1.48 µM (active) in assay [3]; 1.32 µM (active) in [8]; 1.18 µM (active) in assay [10]. Further, the Potency in [4] is 1.66 µM (active); in assay [5], 9.35 µM (active); in assay [6] it was 0.935 µM (active).
With `O=C(C=Cc1cccc(S(=O)(=O)Nc2ccccc2)c1)NO`, the Potency in [1] is 1.21 µM (active); in [7], 3.82 µM (active); in [9], 0.855 µM (active); in assay [3], 1.36 µM (active); in assay [8], 2.15 µM (active); in [10], 1.21 µM (active). The Potency was 1.91 µM (active) in assay [4], 4.29 µM (active) in [5] and 2.7 µM (active) in assay [6].
Regarding `CC(C)(C)c1cc(C(C)(C)C)c(NC(=O)c2c[nH]c3ccccc3c2=O)cc1O`, the Potency entry in assay [1], in [2], in assay [7], in assay [3] and in assay [6] was “inactive” throughout. Moreover, the viability in [5] is 97.5%.
On to `c1nc2nc(Nc3ccc(N4CCOCC4)cc3)nc(NC3CCCCC3)c2[nH]1`, for which the Potency is 14.8 µM (active) in [1]; 16.6 µM (active) in assay [7]; 5.26 µM (active) in assay [9]; 5.26 µM (active) in assay [3]; 3.32 µM (active) in assay [8]; 18.7 µM (active) in assay [10]. For the same compound, the Potency in assay [4] is 4.69 µM (active).
Consider `C=C1C(=CC=C2CCC[C@]3(C)[C@@H]([C@H](C)C=C[C@H](C)C(C)C)CC[C@@H]23)C[C@@H](O)C[C@@H]1O`, for which the Potency in [1] is 1.66 µM (active); in assay [7] it was 13.2 µM (active); in [9], 0.264 µM (active); in [3] it was 3.32 µM (active); in assay [8], 11.8 µM (active); in [10], 0.526 µM (active). In addition, the Potency in assay [4] was 1.66 µM (active); in [5], 14.8 µM (active); in assay [6], 1.05 µM (active).
Turning to `CC(=O)OCCN1C(=O)c2c(C)nc3ccc(S(=O)(=O)N4CCOCC4)cc3c2C1=O`, the Potency entry in assay [1], in assay [2], in [9], in assay [3], in assay [10] and in [4] was “inactive” in each case.
Take `CNC(=O)c1c(F)cccc1Nc1nc(Nc2cc3c(cc2OC)CCN3C(=O)CN(C)C)nc2[nH]ccc12`: the Potency in assay [1] is 0.0935 µM (active); in assay [2], 16.6 µM (active); in assay [3], 8.33 µM (active); in assay [8], 0.105 µM (active); in assay [10] it was 1.66 µM (active); in assay [4], 7.43 µM (active). The Potency in [5] is 10.5 µM (active); in assay [6], 3.32 µM (active).
Regarding `COc1cc(C(=O)NS(=O)(=O)c2ccccc2C)ccc1Cc1cn(C)c2ccc(NC(=O)OC3CCCC3)cc12`, the Potency in assay [1] is 14.8 µM (active); in [2], 20.9 µM (active); in assay [7] it was 23.5 µM (active); in [8], 14.8 µM (active); in [10] it was 18.7 µM (active); in assay [4] it was 7.43 µM (active). Moreover, the Potency in assay [5] and in [6] was 18.7 µM (active) in each case.
As for `CNC(=O)c1ccc(N2C(=S)N(c3cnc(C#N)c(C(F)(F)F)c3)C(=O)C23CCC3)cc1F`, the Potency is 1.05 µM (active) in assay [1]; 26.4 µM (active) in assay [7]; 7.43 µM (active) in assay [9]; 0.526 µM (active) in assay [8]; 0.118 µM (active) in assay [10]; 2.64 µM (active) in [4]. Also, the Potency entry in assay [3] is “inactive”.

The record behind these values is PubChem BioAssay (NCATS).
